Rows were chosen to be rich in hits. Some 7.6% of all compounds tested hit in one or more screens of this group.
M1 antagonist – antagonists of rat M1 muscarinic receptor; CHO-M1 cells, Fluo-4 calcium, ACh EC80 antagonist mode; stronger effect = lower value; hit rate 3.4% among 64,000; B-score at 10 µM; Muscarinic acetylcholine receptor M1 (Rattus norvegicus), P08482; AID 628, 2007;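 active = calcium fluorescence response, raw or row-and-column corrected B-score, differing from the plate sample mean either way at a set confidence level, mostly lower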
M1 agonist – M1 muscarinic receptor agonists, primary screen, CHO-M1 cells, Fluo-4 calcium, agonist mode; hit rate 3% among 64,000; Muscarinic acetylcholine receptor M1; Fluo-4 calcium fluorescence; stronger effect = higher value; B-score at 10 µM;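 active = fluorescence rise, raw or as B-score row- and column-corrected plate score, outside the 99.7% band of its plate's samples, either direction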
Cav32 inh – Cav3.2 calcium influx blockers – cell-based, Fluo-4 calcium fluorescence, FDSS, MLSMR library, primary screen. B-score at 10 µM. Voltage-dependent T-type calcium channel subunit alpha-1H (Homo sapiens), O95180. AID 449739, 2010. Cav3.2-expressing cells; stronger effect = lower value. hit rate 4% among 100,000;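 active = single-dose well whose peak fluorescence ratio is a statistical outlier from its plate by either plate-standardised score or position-corrected B-score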
PLAP act – PLAP enzyme activators, biochemical, luminescence, HTS; Alkaline phosphatase, placental type (Homo sapiens), P05187; purified PLAP enzyme, luminescent substrate read-out; stronger effect = higher value; activation fold at 20 µM; hit rate 1.2% among 96,000; AID 696, 2007; in the data active = activation fold above about 2
Target sequence (P05187 whole entry, looked up): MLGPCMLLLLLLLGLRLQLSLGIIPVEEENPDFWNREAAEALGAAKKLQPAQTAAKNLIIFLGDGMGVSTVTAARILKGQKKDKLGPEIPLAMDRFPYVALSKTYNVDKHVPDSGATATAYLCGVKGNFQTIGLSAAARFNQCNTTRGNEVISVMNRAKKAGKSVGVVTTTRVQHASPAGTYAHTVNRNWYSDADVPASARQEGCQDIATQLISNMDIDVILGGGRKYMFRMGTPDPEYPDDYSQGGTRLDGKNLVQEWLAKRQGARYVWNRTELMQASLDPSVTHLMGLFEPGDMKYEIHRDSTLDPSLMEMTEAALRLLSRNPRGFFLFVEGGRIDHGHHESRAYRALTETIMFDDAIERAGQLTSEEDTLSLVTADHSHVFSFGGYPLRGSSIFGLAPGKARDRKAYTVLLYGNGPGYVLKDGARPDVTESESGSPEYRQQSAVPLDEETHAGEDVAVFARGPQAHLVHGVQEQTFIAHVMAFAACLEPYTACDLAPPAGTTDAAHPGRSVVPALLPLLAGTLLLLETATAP
* hit, by the source's call; · = not tested or not shown.

SMILES	M1 antagonist	M1 agonist	Cav32 inh	PLAP act
O=C(COC(=O)C1CC2C=CC1C2)Nc1ccc2c(c1)OC(F)(F)O2 (centres undefined)	0.131	-0.603	-5.49*	·
O=c1n(Cc2ccccc2F)c2ccccc2n1Cc1ccccc1F	·	·	-1.93	·
O=C(NCCCN1CCN(c2ccccc2)CC1)Nc1ccccc1C(F)(F)F	-0.688	-0.932	-0.25	1.7
Cc1nnc(NC(=O)CSc2cn(Cc3ccccc3)c3ccccc23)s1	-1.37	-0.648	-0.571	0.8
CCOC(=O)C1=C(CNCc2ccc(C)cc2)NC(=O)NC1c1ccc(OC)cc1 (centres undefined)	0.667	0.0626	-4.66*	1.3
Cc1nnc(SCc2nc3ccccc3[nH]2)s1	-0.282	-0.0544	-0.146	1
COC(=O)c1ccc(-c2cc(C(=O)O)c3cc4c(cc3n2)OCCO4)cc1	0.247	-0.994	-0.0154	1.2
CCCC(=O)O[C@H]1C[C@@H](C)N(C(=O)c2ccccc2)c2ccc(C)cc21	·	·	-7.97*	1.5
COc1cc(NC(=S)NN2CCN(C)CC2)cc(OC)c1	·	·	0.00541	1.1
COc1ccccc1-c1nnc(NC(=O)c2ccc(S(=O)(=O)N(C)Cc3ccccc3)cc2)o1	0.444	0.561	-5.77*	·
NNc1nc(Nc2ccccc2)nc(N2CCCCC2)n1	·	·	-0.342	1.6
CC(C)(C)c1ccc(C(=O)Nc2cnccn2)cc1	-0.647	0.323	0.133	1
Cc1nc2ccccc2c2oc(C(=O)N3CCN(C(=O)c4ccco4)CC3)cc12	0.681	-0.409	0.168	1.5
CCN(CC)C(=O)CN1C(=O)COCC1=O	·	·	0.752	0.8
CCOC(=O)c1cc(C(C)(C)C)oc1CNC(=O)c1c(C)oc2c1CCCC2	·	·	-4.63*	·
O=C(COC(=O)C1CC2C=CC1C2)NCc1ccco1 (centres undefined)	-0.606	0.0166	0.37	1.5
O=C(Nc1ccc(S(=O)(=O)N2CCCCC2)cc1)c1ccccc1Cl	·	·	-2.71	0.8
Cc1ccc(C2C(C#N)=C(N)Oc3cc4c(cc32)OCO4)cc1 (centres undefined)	0.114	0.00446	-4.38*	1
C/C(CC(=O)Nc1ccccc1-c1ccccc1)=N\NC(=O)COc1ccc(C)cc1Br	·	·	-6.54*	1.6
Cc1c(N=CC=Nc2c(C)n(C)n(-c3ccccc3)c2=O)c(=O)n(-c2ccccc2)n1C	·	·	·	1.1
Cc1ccc(NC(=O)N2CCN(Cc3ccc4c(c3)OCO4)CC2)cc1	·	·	0.51	2*
CC(C)c1ccc(NC(=O)N(CCc2nc3ccccc3[nH]2)C2CCCC2)cc1	·	·	-6.57*	0.8
O=C(Nc1ccc2c(c1)CCC2)c1cccc(S(=O)(=O)N2CCN(c3ccccc3)CC2)c1	·	·	-5.68*	1.5
Cc1ccc(C)c(N2CCN(C(c3ccc(N(C)C)cc3)c3nnnn3C(C)(C)C)CC2)c1 (centres undefined)	·	·	-5.54*	·
N#CC(C#N)=c1ccc2c(c1)NC1(CCCCC1)N=2	0.0849	2.11	0.861	0.8
SMILES	M1 antagonist	M1 agonist	Cav32 inh	PLAP act
N#C/C(=C1/CCCCCN1)c1nc2ccccc2[nH]1	-0.136	0.0118	-0.895	0.9
CCN(CC)S(=O)(=O)c1cccc(S(=O)(=O)c2cccc(S(=O)(=O)N(CC)CC)c2)c1	-0.244	-0.98	-5.28*	1.6
O=S(=O)(Cc1cc(Oc2ccccc2)nc(-c2ccccc2)n1)c1ccccc1	·	·	-5.11*	1
Cc1ccc(C(N)=S)c(C)c1	0.488	-0.428	0.572	·
COc1ccc(CCNC(=O)CSc2cn(Cc3cccc(C)c3)c3ccccc23)cc1OC	·	·	-4.32*	·
C/C(CCc1ccc2c(c1)OCO2)=N\N=C(/N)SC1CC(=O)N(c2ccccc2F)C1=O (centres undefined)	·	·	-5.91*	1.1
COc1ccc2c(c1OC)C(=O)N1c3ccccc3COC21 (centres undefined)	0.206	0.0987	-1.13	0.9
CCCc1nc2ccccc2n1CCOc1ccccc1	·	·	-5.28*	1
Clc1ccc(CSc2nnnn2-c2ccc3c(c2)OCO3)c(Cl)c1	·	·	-3.45*	0.5
COC(=O)C1=C(C)NC2=C(C(=O)CCC2)C1c1cn(Cc2ccc(Br)cc2)nc1-c1ccccc1 (centres undefined)	·	·	-7.32*	1.6
O=c1c2ccccc2nc(SCc2nc3ccccc3s2)n1Cc1ccco1	0.897	0.309	-1.75	1.3
COc1cccc(NC2=NC3(CCCCC3)N=C(N)N2)c1	-0.29	-0.14	-0.502	2.8*
COc1cc2[nH]c3c(N4CCN(c5ccc(Cl)cc5)CC4)ncnc3c2cc1OC	0.145	-0.0403	1.34	0.9
Cc1ccc(C)c(N2CCN(C(=O)c3cc(S(=O)(=O)N4CCOCC4)ccc3F)CC2)c1	-0.261	-0.358	·	·
COc1ccc(S(=O)(=O)N(CC(=O)NCc2ccco2)c2ccccc2)cc1	·	·	-0.429	1.1
O=C1Nc2cc(Cl)cnc2N2CCCC12 (centres undefined)	-0.0344	13.2*	-0.536	1.2
Cc1cccc(N2CCN(C(=O)CCCOc3ccccc3)CC2)c1C	-0.537	-0.117	-7.67*	1.4
CC(C)C(C(=O)NCC1CCCO1)N(Cc1ccco1)C(=O)CNS(=O)(=O)c1ccc(F)cc1 (centres undefined)	1.32	0.679	0.00796	1.2
O=C(Nc1cccc(NC(=O)c2cccs2)c1)c1ccco1	-0.401	2.23	0.00551	1.1
C=C(C)CNC(=S)NNC(=O)c1ccco1	·	·	·	2*
CCn1c(SCC(=O)N(C(C)C)C(C)C)nnc1-c1cc2ccccc2cc1O	-2.36	1.08	0.443	2*
COC(=O)c1ccccc1NC(=O)C12CCC(C)(C(=O)O1)C2(C)C (centres undefined)	0.00759	0.163	0.0323	1.5
CCOC(=O)C1CCN(C(=O)CN(c2cccc(C(F)(F)F)c2)S(C)(=O)=O)CC1	-0.453	0.0107	-0.501	1.2
CCCNC(=O)c1ccccc1NC(=O)c1ccccc1N(C)S(=O)(=O)c1ccc(C)cc1	·	·	-4.69*	·
CN(C)c1nc2sc3c(c2c(=O)n1C)CC(C)(C)OC3	-0.185	-2.33	-0.905	1
SMILES	M1 antagonist	M1 agonist	Cav32 inh	PLAP act
COc1cc(C(=O)Nc2ccc(-n3cnnn3)c(C)c2)cc(OC)c1OC	-0.106	0.00551	-4.36*	0.8
O=C(Nc1ccon1)C(Sc1ccccc1)c1ccccc1 (centres undefined)	-0.392	-0.513	-4.23*	0.8
COc1ccc(N2CCN(c3ncnc4c3nnn4Cc3ccccc3Cl)CC2)cc1	·	·	-1.54	·
COc1cccc(/C=N/Nc2nc(Nc3ccccc3)nc(-n3nc(C)cc3C)n2)c1O	·	·	·	2.3*
CN(c1ccccc1)S(=O)(=O)c1ccc(C(=O)Nc2nnc(-c3ccc(F)cc3)o2)cc1	0.267	-0.282	-7.52*	1.3
Cc1ccc(OC(=O)COc2ccccc2)c(-n2nc3ccccc3n2)c1	·	·	0.00234	1
COc1ccc(S(=O)(=O)NCCSc2ccc(Cl)cc2)cc1OC	·	·	-3.09	·
COC(=O)C1=C(C)NC2=C(C(=O)CC(C)(C)C2)C1c1cn(Cc2ccc(Br)cc2)nc1-c1ccccc1 (centres undefined)	·	·	-4.73*	0.8
NC(=O)CC1NC(=O)c2cc([N+](=O)[O-])cc(I)c2OCCC(C(N)=O)NC(=O)[C@@H]2CCCN2C1=O (some centres undefined)	·	·	0.321	·
COc1ccc(-c2nc(CS(=O)(=O)CC(=O)Nc3ccc(Cl)cc3)c(C)o2)cc1	-0.00145	-0.0105	-5.29*	1
CCC(=O)Nc1cc(NC(=O)CSc2ncc(-c3ccc(F)cc3)n2Cc2ccco2)ccc1C	-0.102	0.235	-8.83*	1.7
COc1ccc(-c2nc(NC(=O)Cn3ccc(C(F)(F)F)n3)sc2C)cc1	·	·	-7.56*	1.1
O=C(NC1CCCC1)c1cccc(S(=O)(=O)N2CCCCC2)c1	-0.383	-0.586	·	0.8
Cc1ccccc1NC(=O)NCCCN1CCN(c2ccccc2)CC1	·	·	1.81	2.8*
CC(C)(C)Cc1nc2ccccc2n1CCc1ccccc1	·	·	-4.28*	0.8
